# High-throughput results from PubChem.
# Only some compounds are listed: those with a hit (about 2.2% of all), similar ones and a draw of the others.
# HTR5A ag ctr – activates human HTR5A in OPRM1-OPRD1 agonist counter-screen | P47898 | HTR5A agonist assay, luminescence, cell-based | activation, % at 9.3 µM | 340,000 tested, 0.61% active; in the data active = activation mostly above about 9.5%, no sharp cut-off; inactive = mostly below about 7.6%;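 note: 0% = cells with vehicle only and 100% = reference agonist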
# HTR2A ag – activates the mouse 5-HT2A serotonin receptor; P35363; AID 624169; activation, % at 7.6 µM; 360,000 tested, 0.66% active; CHO-K1 mHTR2A beta-arrestin complementation, luminescence; percent of 30 µM serotonin response;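 active = activation above a run cutoff, the mean activation of all tested compounds plus 3 SD, cut at about 14% in these data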;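 note: 0% = plate median of compound wells and 100% = 30 µM serotonin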
# Target sequence (P35363 whole entry, looked up): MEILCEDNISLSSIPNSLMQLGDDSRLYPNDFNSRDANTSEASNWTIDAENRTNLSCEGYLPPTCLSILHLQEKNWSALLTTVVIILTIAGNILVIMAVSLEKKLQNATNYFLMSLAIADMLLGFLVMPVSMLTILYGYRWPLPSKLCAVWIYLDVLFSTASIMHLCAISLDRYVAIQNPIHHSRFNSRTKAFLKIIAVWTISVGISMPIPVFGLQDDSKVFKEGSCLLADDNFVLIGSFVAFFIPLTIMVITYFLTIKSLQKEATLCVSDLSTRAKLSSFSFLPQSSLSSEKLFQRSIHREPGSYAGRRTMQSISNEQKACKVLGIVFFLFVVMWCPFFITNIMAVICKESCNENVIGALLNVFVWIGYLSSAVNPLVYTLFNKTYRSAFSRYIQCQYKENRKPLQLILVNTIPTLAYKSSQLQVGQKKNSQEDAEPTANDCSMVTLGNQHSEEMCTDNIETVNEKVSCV
# MOR-DOR inv ag – inverse agonists of human mu-delta opioid receptor heterodimerization. 340,000 tested, 0.21% active. cell-based MOR-DOR heterodimer luminescence, inverse agonism. inhibition, % at 9.3 µM; in the data active = inhibition above about 22%, passing the limit was not always enough;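 note: 0% = cells with DMSO and 100% = wells without cells with DMSO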
# MOR-DOR ag – OPRM1-OPRD1 heterodimerization agonism. 340,000 tested, 0.3% active. P35372+P41143. activation, % at 9.3 µM. AID 504326. cells, luminescence; in the data active = activation above about 18%;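 note: 0% = vehicle-treated cells and 100% = reference agonist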
# HGIII-sPLA2 inh – Blocks human group III sPLA2 activity. QFRET BODIPY PC-A2 liposome hydrolysis, fluorescence. inhibition, % at 12.2 µM. 370,000 tested, 0.56% active;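 active = inhibition above mean plus 3 SD of compounds lying within the high and low control bounds, cut at about 19% in these data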;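 note: 0% = median of test compound wells and 100% = no enzyme DMSO wells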
# HTR5A inv ag – counter-screen for OPRM1-OPRD1 inverse agonists: human HTR5A inverse agonism; 340,000 tested, 0.083% active; HTR5A cell line, luminescence; inhibition, % at 9.3 µM; AID 504634; in the data active = inhibition mostly above about 23%, no sharp cut-off; inactive = mostly below about 18%;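 note: 0% = cells with DMSO and 100% = no-cell wells with DMSO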
# Active calls of the source: *; i = inactive; / = no result shown.
SMILES,HTR5A ag ctr,HTR2A ag,MOR-DOR inv ag,MOR-DOR ag,HGIII-sPLA2 inh,HTR5A inv ag
COC(=O)[C@]1(CNC(=O)NCCc2ccc(OC)c(OC)c2)CC(=O)N(C)[C@@H]1c1ccccc1,/,/,/,/,3.2,/
COc1ccc(C)c(-n2c(=O)n(Cc3ccccc3)c(=O)c3[nH]cnc32)c1,/,-17.8,/,/,-5.9,/
COC(=O)[C@]12C[C@H](CC(=O)NCc3ccc(OC)c(OC)c3)C(=O)N(CCC3=CCCCC3)C1=C[C@H](C(C)C)O[C@@H]2C1CC1,/,/,/,/,-11.9,/
O=C(c1ccccc1)c1c2c(cc3sc4ccccc4[n+]13)-c1cccc3cccc-2c13,32.5*,7.7,-481.4,90.3*,23.4*,-64.3
Cc1cc(O)cc(=O)n1-c1cccc([N+](=O)[O-])c1,/,/,/,/,2.0,/
C[C@H]1Cn2cnc(C(=O)Nc3ccc(CNC(=O)OC(C)(C)C)cc3)c2C(=O)N1,/,-2.6,/,/,5.2,/
Cc1ccc(-n2[nH]c(C)c(C=Nc3ccc4[nH]c(=O)[nH]c4c3)c2=O)cc1C,22.2*,-1.6,-114.5,24.9*,-18.1,-42.3
CC[C@]12c3[nH]c4cc(-c5ccco5)ccc4c3CCN1C(=O)[C@@H](CC(=O)NCc1cccc(C(F)(F)F)c1)C[C@@H]2C(=O)N1CCN(C(=O)c2ccco2)CC1,3.5*,-1.3,-0.8,0.2,-18.2,-12.1
CCCC(=O)C1=C(O)C(C(=O)OC)C(C)(C)CC1=Nc1ccccc1 (stereo unspecified),-3.8,-0.1,5.3,-1.3,2.9,9.6
CC(C)(C)C(=O)OC12CCCN(C1)/C(=C/c1ccc(C#N)cc1)C2 (stereo unspecified),/,/,/,/,2.9,/
COc1ccc(C(=O)NNC(=O)c2ccc(C(C)(C)C)cc2)cc1,-4.0,3.9,10.7,-2.3,-11.2,7.3
CCc1ccc(S(=O)(=O)c2nnn3c2nc(NCCNC(C)=O)c2ccccc23)cc1,11.1*,1.2,-13.6,2.1,5.8,-27.5
CC(=O)Nc1cc(OC(C)=O)c2nonc2c1OC(C)=O,10.5,5.2,-133.6,22.9*,7.3,-11.3
O=C(CN1CCN(c2ccccc2O)CC1)Nc1ccc([N+](=O)[O-])cc1Br,10.9*,13.2,-20.8,4.1,-8.0,-30.7
Cc1cccc(-c2noc(CCCC(=O)N3CCOCC3)n2)c1,9.8*,-5.0,13.1,-2.3,4.7,-2.1
O=C(N[C@H](Cc1ccccc1)C(=O)N1CCN(CC(=O)N2CCCC2)CC1)[C@H]1O[C@@H](n2ccc(=O)[nH]c2=O)[C@H](O)[C@@H]1O,/,/,/,/,7.8,/
Cc1cccc2c1NC(=O)C2(c1ccc(O)cc1)c1ccc(O)cc1,44.0*,6.5,i,123.9*,-45.4,-106.8
Cc1cc(/C=C2\SC(=S)N(C)C2=O)c(C)n1-c1ccccc1O,0.7,2.9,-71.9,13.5,-12.0,-2.0
COc1ccc(C)cc1NC(=O)NNC(=O)C1CCC(C(C)(C)C)CC1 (stereo unspecified),13.1*,-1.6,-32.3,6.3,-15.1,-37.5
S=c1[nH]c2ccc(Cl)cc2[nH]1,5.7,7.1,3.3,-0.6,0.8,-15.8
Cc1ccc(C(C)C)c(OCc2ccc(C(=O)N/N=C/c3ccc(O)c(O)c3)cc2)c1,14.2*,1.0,-19.5,3.2,18.4,-38.2
Cc1ccccc1NC(=O)O[C@H]1CC[C@@]23CCCN2C(=O)CCC[C@H]3[C@H]1C,/,/,/,/,4.5,/
CC(C)CN1C(=O)[C@]2(CC(=O)N(C)C2c2ccccc2)c2cc(-n3cc(CO)nn3)ccc21 (stereo partly specified),/,/,/,/,18.3,/
CCOC(=O)c1c(C)[nH]c(C(=O)CN2CC(C)OC(C)C2)c1C (stereo unspecified),-5.3,16.7*,12.3,-2.1,0.4,9.4
O=C(Nc1cc(Sc2ccccn2)cc([N+](=O)[O-])c1)c1ccc(Cl)cc1,19.0*,0.6,-133.6,29.0*,5.9,-22.1
SMILES,HTR5A ag ctr,HTR2A ag,MOR-DOR inv ag,MOR-DOR ag,HGIII-sPLA2 inh,HTR5A inv ag
S=c1[nH]nc(-c2cc(-c3ccccc3)n[nH]2)n1N=Cc1c[nH]c2ccccc12,/,/,/,/,-15.4,/
COC(=O)c1nc2nc(-c3cccs3)cc(C(F)(F)F)n2n1,10.8*,11.3,1.7,-0.2,3.5,-29.6
O=C(COc1ccc2oc(-c3ccccc3)cc(=O)c2c1)Nc1ccccc1,12.2*,1.1,2.8,-0.4,-4.4,-17.5
COc1cc(CNCCc2c[nH]c3ccccc23)ccc1OCc1ccc(F)cc1,10.8*,5.9,-52.9,9.3,-6.3,-5.9
N#Cc1c(NC(=O)C2CC(c3c(F)cccc3Cl)=NO2)sc2c1CCC2 (stereo unspecified),4.6,-2.5,-0.8,0.1,4.1,-12.3
Cc1ccc(N(Cc2ccccc2)C(=O)c2ccc(S(=O)(=O)N3CCOCC3)cc2)cc1,2.8,3.4,16.3,-3.1,-10.5,-7.7
c1ccc(N2CCN(c3ncnc4c3oc3ccccc34)CC2)cc1,14.2*,-3.7,-20.3,3.6,-3.5,-31.9
Cc1nnc(-c2ccccc2)nc1N(C)C,10.9*,1.6,8.3,-1.6,0.6,10.4
CCOC(=O)c1c(C)[nH]c(C(=O)CN2CCN(CC)CC2)c1C,2.3,2.0,9.7,-1.9,-3.5,-0.7
O=S1(=O)c2ccc(Br)cc2OC[C@H](Cc2ccccc2)N1Cc1cn(Cc2ccc(C(F)(F)F)cc2)nn1,/,/,/,/,2.9,/
O=C(NCc1ccc(Cl)cc1)C1CCCN(c2ncnc3c2nc2n3CCCCC2)C1 (stereo unspecified),12.9*,1.5,12.5,-2.4,3.6,17.8
CCn1c2ccccc2c2cc(NC(=O)COC(=O)c3cc(F)ccc3C)ccc21,/,/,/,/,-3.2,/
O=C(NCc1ccco1)/C(=C\c1cccs1)NC(=O)c1cccs1,-1.0,2.0,4.1,-0.9,1.4,2.7
O=C(COc1ccc(Cl)cc1Br)Nc1cccc(S(=O)(=O)N2CCCC2)c1,13.7*,-1.9,-16.6,4.2,-13.4,-7.5
O=C1S/C(=C\C=C\c2ccco2)C(=O)N1c1ccc(O)cc1,5.3,1.0,-23.5,4.5,-1.6,26.2
CCCC1(C(=O)O)NC(c2ccccc2O)C2C(=O)N(c3cccc(Cl)c3)C(=O)C21 (stereo unspecified),13.9*,-1.5,15.6,-3.1,-2.6,-41.5
COc1ccc(CCNC(=O)/C=C/c2ccco2)cc1OC,2.8,4.8,10.2,-2.1,-6.8,-10.4
CCC1=[N+](CC(=O)c2ccc(Br)cc2)CCn2c(C)ccc21,11.9*,-2.2,-0.6,0.1,-15.2,-2.6
Cc1cccc(Cn2cc(COC(=O)Nc3ccc(F)cc3)nn2)c1,/,/,/,/,-9.0,/
c1ccc2c(c1)CCN(c1ncnc3c1[nH]c1ccccc13)C2,8.8,1.1,-324.4,52.0*,-10.7,-16.5
